Screening results (PubChem)
A selection: hits, their analogues and other compounds. The true share with any hit is near 27%.
CYP2C9 activ = activators of human CYP2C9 | actives 1.4% (n = 96,000) | activation factor at 5 µM | AID 1024 | P11712 | recombinant CYP2C9, luciferin-H conversion, luminescence; active compounds read high; factor 1 = untreated enzyme, 0 = blocked;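 active = activation factor of 2 or more for CYP2C9 at a 5 µM dose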
CYP2C19 act = increases human CYP2C19 enzyme activity; 96,000 tested, under 10 active; activation factor at 5 µM; P33261; recombinant CYP2C19, luciferin-H EGE luminescence; active compounds read high; 0 = fully inhibited enzyme, 1 = untreated enzyme;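 active = activation factor of at least 2 at 5 µM in the primary screen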
Target sequence (P33261 whole entry, looked up): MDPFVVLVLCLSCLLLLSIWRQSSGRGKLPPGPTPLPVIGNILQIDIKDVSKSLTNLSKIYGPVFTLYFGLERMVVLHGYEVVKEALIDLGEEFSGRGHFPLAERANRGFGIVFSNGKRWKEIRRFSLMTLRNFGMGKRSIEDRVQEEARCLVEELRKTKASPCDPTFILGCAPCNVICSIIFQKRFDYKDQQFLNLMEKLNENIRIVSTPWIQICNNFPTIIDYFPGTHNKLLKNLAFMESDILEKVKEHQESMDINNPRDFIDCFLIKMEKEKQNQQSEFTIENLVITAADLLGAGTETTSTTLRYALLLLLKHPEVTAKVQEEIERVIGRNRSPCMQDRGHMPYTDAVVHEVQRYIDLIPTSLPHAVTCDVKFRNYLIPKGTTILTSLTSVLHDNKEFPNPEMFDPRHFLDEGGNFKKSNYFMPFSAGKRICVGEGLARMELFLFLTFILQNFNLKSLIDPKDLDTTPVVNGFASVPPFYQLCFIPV
CYP2C9 inhib = inhibitors of human CYP2C9; P11712; CYP2C9 Supersomes, luciferin-H conversion, luminescence; inhibition, % at 5 µM; actives 20% (n = 96,000);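 active = blocking of liver enzyme CYP2C9 beyond about 50% at 5 µM, limit read from the data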
CYP2C19 inhib = human CYP2C19 inhibition | P33261 | CYP2C19 Supersomes, luciferin-H EGE luminescence, 30 min | inhibition, % at 5 µM | actives 21% (n = 96,000);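 active = CYP2C19 inhibition above a set limit at 5 µM in the primary screen, cut at about 50% in these data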
Cav3 T inh = blocks human Cav3.2 T-type calcium channel; B-score at 10 µM; O95180; actives 4% (n = 100,000); Cav3.2-expressing cells, Fluo-4 calcium fluorescence FDSS; active compounds read low;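 active = single-dose well whose peak fluorescence ratio is a statistical outlier from its plate by either plate-standardised score or position-corrected B-score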
Each line names hits and unclear results; the compound was inactive in the other large screens.

O=C(CC1NCCNC1=O)OCc1ccccc1 (stereo unspecified)	none
O=C(Nc1nnc(C(F)(F)F)s1)C1COc2ccccc2O1 (stereo unspecified)	CYP2C9 inhib 98.7, CYP2C19 inhib 56.0, Cav3 T inh -4.25
Cc1ccc(C(=O)NN(C)c2nc3ccccc3nc2C(F)(F)F)cc1	none
COC(=O)C(CC(=O)c1ccc(Cl)cc1)c1ccc(C(C)C)cc1 (stereo unspecified)	none (no result: Cav3 T inh)
Cc1cc(C)c[n+](-c2nc([O-])sc2C=O)c1	none
COc1ccc(-c2nn(-c3ccccc3)cc2C(=O)n2nnc3ccccc32)cc1	none
COc1ccc(-n2c(Cc3cccn3C)nnc2SCC(=O)Nc2cccc(Cl)c2)cc1	CYP2C9 inhib 85.4, Cav3 T inh -12.7
Cc1ccccc1C(=O)Nc1ccc(Br)cn1	none
CCCc1cc(=O)[nH]c(SCc2ccccc2Cl)n1	CYP2C9 inhib 72, CYP2C19 inhib 50
Cc1cccc(NC(=O)CSc2nc3ccccc3c3nc(CCc4c(C)n[nH]c4C)nn23)c1	CYP2C9 inhib 88, CYP2C19 inhib 66
COC(=O)Oc1c(Br)c(=O)oc2ccccc12	none (no result: CYP2C9 activ, CYP2C19 act, CYP2C9 inhib, CYP2C19 inhib)
CCC(CC)C(=O)Nc1cccc(/C(C)=N\NC(=O)c2ccc(C)s2)c1	Cav3 T inh -5.8
Cc1cccc(N2C(=O)CC(N3CCOCC3)C2=O)c1 (stereo unspecified)	none
O=C(COC(=O)C1CCC1)Nc1ccc(OC(F)F)cc1	CYP2C19 inhib 86.1
O=C1NC2(CCCC2)N=C1c1ccc(Cl)cc1	CYP2C19 inhib 84.1
COc1ccc(C2NCCn3cccc32)cc1 (stereo unspecified)	none (no result: CYP2C9 activ, CYP2C19 act, CYP2C9 inhib, CYP2C19 inhib)
CCCCN(CC)CCCNC(=O)C1c2ccccc2C(=O)N(C)C1c1cn(C)c2ccccc12 (stereo unspecified)	none
COC(=O)C1=C(C)NC(=O)C1(Nc1ccc(Cl)cn1)C(F)(F)F (stereo unspecified)	CYP2C19 inhib 70
O=C(CC(C(=O)N1CCc2ccccc21)n1ccnc1)NCc1ccccc1 (stereo unspecified)	CYP2C9 inhib 72.8, CYP2C19 inhib 100.4
NC(=O)CC(NC(=O)c1ccccc1)c1ccc(NCc2ccccc2)c([N+](=O)[O-])c1 (stereo unspecified)	none (no result: CYP2C9 activ, CYP2C19 act, CYP2C9 inhib, CYP2C19 inhib)
O=S(=O)(/N=C/c1c(O)ccc2ccccc12)c1cccs1	none
Nc1ncnc2nc(SCc3ccccc3)[nH]c12	CYP2C19 inhib 70
O=c1[nH]n(-c2ccc(Cl)cc2)c2ncccc12	none
CC(C)CNS(=O)(=O)c1ccc(CCC(=O)NCc2ccco2)cc1	none (no result: CYP2C9 activ, CYP2C19 act, CYP2C9 inhib, CYP2C19 inhib)
COc1ccc(-c2cn3c4c(sc3n2)CCCC4)cc1	CYP2C9 inhib 78, CYP2C19 inhib 86
COC(=O)c1cc(Cl)c(NS(=O)(=O)c2ccccc2)cc1OC	CYP2C9 inhib 92, CYP2C19 inhib 92
O=C(NCCc1csc(-c2cccnc2)n1)c1ccc(Br)o1	CYP2C19 inhib 52
Cc1ccc(C(=O)Nc2onc(C)c2C#N)cc1	CYP2C9 inhib 58
O=C(Nc1nccs1)C1CCCN1S(=O)(=O)c1ccc(F)cc1 (stereo unspecified)	CYP2C9 inhib 62
O=C(c1ccc(C(=O)N2CCCCCC2)cc1)N1CCCCCC1	none (no result: CYP2C9 activ, CYP2C19 act, CYP2C9 inhib, CYP2C19 inhib)
COc1ccc(-c2nc(-c3cccs3)c(-c3cccs3)[nH]2)cc1OC	CYP2C9 inhib 81.4, CYP2C19 inhib 83.3
CC(C)=C(C#N)c1nc2ccccc2s1	CYP2C19 inhib 56 (no result: Cav3 T inh)
c1ccc(OCCOc2ncnc3sccc23)cc1	none
O=C1O[C@@H]([C@H](O)CO)C(O)=C1O	none (no result: CYP2C9 activ, CYP2C19 act, CYP2C9 inhib, CYP2C19 inhib)
O=C(Nc1ccc(Cl)cc1)N1CC=CCC1	none
O=S(=O)(NC1CCCc2ccccc21)c1cnc[nH]1 (stereo unspecified)	CYP2C9 inhib 52, CYP2C19 inhib 68
CCn1cc(-c2nnnn2-c2ccc(Cl)cc2)c(=O)c2ccccc21	none
Clc1ccc(-c2nnc3sc(-c4ccccn4)nn23)cc1	none
CCCCCOc1ccc(CN2CCOCC2)cc1Cl	CYP2C9 inhib 55, CYP2C19 inhib 76 (no result: Cav3 T inh)
CC(C)(C)OC(=O)N1CCC[C@H]1c1nnc(SCc2ccccc2F)o1	CYP2C9 inhib 59.6, CYP2C19 inhib 60.6
O=C(Nc1ccc(Cl)c(Cl)c1)c1ccncc1	CYP2C9 inhib 54, CYP2C19 inhib 96
CCC1(C)Cc2ccccc2-c2nc(-c3ccccc3)oc(=O)c21 (stereo unspecified)	none
Cc1ccc(-n2c(C)cc(C(=O)OCC(=O)N(C)C3CCS(=O)(=O)C3)c2C)cc1 (stereo unspecified)	none
COC(=O)c1ccccc1NC(=O)C1CC(=O)N(c2ccc(C)c(C)c2)C1 (stereo unspecified)	none
COc1ccc(CCNC(=O)c2sc(=S)n(C)c2N)cc1	CYP2C9 inhib 60
CC1=C(C(=O)Nc2cccnc2)C(c2ccc(C(C)C)cc2)n2ncnc2N1 (stereo unspecified)	none (no result: CYP2C9 activ, CYP2C19 act, CYP2C9 inhib, CYP2C19 inhib)
Cc1c(C(=O)N2CCCCCC2)oc2ccccc12	CYP2C19 inhib 91.0
Cc1cc(NC(=O)CCSc2nc(-c3ccco3)cc(C(F)(F)F)n2)no1	none
Cc1cc(CN2CCOCC2)c(O)c(C2(C)CCCCC2)c1	none
Cc1ccccc1NC(=O)CC1(c2ccc(N(C)C)cc2)C(=O)c2ccccc2C1=O	CYP2C19 inhib 56
COc1cc(C(=O)Nc2ccc3c(c2)OCCO3)ccc1OC(F)F	CYP2C19 inhib 88.2
Cc1ccc(C(=O)CSc2nnc(-c3cccs3)n2C)o1	CYP2C19 inhib 50.6
O=C(CN1C(=O)COc2ccccc21)N(CCCN1CCOCC1)CC1CC=CCC1 (stereo unspecified)	none
COc1ccc(NC(C)C(=O)N/N=C/c2ccccc2OCc2ccc(Br)cc2)cc1 (stereo unspecified)	CYP2C9 inhib 69, Cav3 T inh -5.9
CCc1ccc(OCC(=O)NCc2ccco2)c(Br)c1	CYP2C9 inhib 72, CYP2C19 inhib 87
CCn1c(SCC(=O)Nc2cccc(NC(=O)c3cccs3)c2)nnc1-c1ccncc1	CYP2C9 inhib 72
CCOC(=O)Cc1csc(NC(=O)c2ccc(S(=O)(=O)N3CCCC3)cc2)n1	CYP2C9 inhib 88, CYP2C19 inhib 79
O=C(N/N=C/c1ccc(Cl)cc1Cl)Nc1ccccc1	none
O=C(C/C=N/OCc1ccccc1F)c1cnc(-c2ccc(Cl)cc2)s1	CYP2C19 inhib 95.9
O=C(c1cccc(Br)c1)N1CCN(C(=O)N2CCOCC2)CC1	none (no result: CYP2C9 activ, CYP2C19 act, CYP2C9 inhib, CYP2C19 inhib)
CCCNC(=S)Nc1ccc2nc(-c3ccccn3)c(-c3ccccn3)nc2c1	none (no result: Cav3 T inh)
